From PubChem BioAssay AID651965 (National Center for Advancing Translational Sciences (NCATS), 2013)
Out of some 340,000 compounds screened, about 6,400 (1.9%) were called active. About 4% were inconclusive and are not listed. This is one part of a sample in which actives are shown more often than they occur. The call rests on the fitted dose curve; in most records, active means well fitted falling curve with a large enough effect; inconclusive means small, poorly fitted or top-dose-only effect; inactive means no such curve, though single readings can be large or run the other way.

Biological target: ATP-dependent Clp protease proteolytic subunit (Bacillus subtilis (strain 168)) (UniProt P80244)
Assay: qHTS Assay for Activators of ClpP; further: the source files actives as falling curves though it sought activators and does not explain the sign; nearly all actives have a fitted effect of over 65% in size
Details: purified B. subtilis ClpP, FRET peptide cleavage, 20 min; series mostly up to 57.5 µM
Outline: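 Purified B. subtilis ClpP, 10 microg/mL final in Tris/HCl pH8 with KCl, BSA, glycerol and Tween-20, cleaved an Abz/nitrotyrosine-quenched decapeptide. Fluorescence (ex 320, em 430) was read at 0 and 20 min at room temperature. Delta was normalized to 5.8 microM ADEP and DMSO/no-enzyme controls.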
Potency means the concentration at half of the fitted maximal effect.

Potency, inactive:
CC(C)CN1CCC1(C)C(=O)Nc1ccc(OC(F)F)cc1 (stereo unspecified)
Cc1nnc(SCC(=O)NCCOc2ccc(Cl)cc2)n1-c1ccccc1
O=C(COC(=O)c1ccc(F)cc1)Nc1ccc2c(c1)OCO2
Cc1cccc(-c2cnc(C(O)c3cc(C)cc(C)c3)[nH]2)c1 (stereo unspecified)
CC1Cc2[nH][nH]c(=O)c2C(C2CC2)O1 (stereo unspecified)
CCN(C(=O)Nc1cccc2ccccc12)c1ccccc1
CC(=O)C[C@@H]1OC[C@H](CO)N1S(=O)(=O)c1ccc(C)cc1
COc1ccc(CCNC(=O)c2nn(C)c3c2CSc2ccccc2-3)cc1OC
CCCCNC(=O)c1nc(C2CCN(S(=O)(=O)c3ccc(F)c(F)c3)CC2)oc1-c1cccc(C(F)(F)F)c1
CC1=C(C)CC2C(=O)N(c3cccc4ccccc34)C(=O)C2C1 (stereo unspecified)
CN(C(=N)N)c1ccc(/C=C2\C=Cc3ccccc32)cc1
CC1(C(=O)NS(=O)(=O)c2ccccc2)CCN1C(=O)c1ccccc1 (stereo unspecified)
CC1(C(=O)NS(=O)(=O)c2ccccc2Cl)CCN1C(=O)c1cccc(F)c1 (stereo unspecified)
NC(=O)c1c(Nc2nc3c(F)cccc3s2)sc2c1CCCC2
Cc1c(CCO)sc[n+]1CC(=O)c1ccc2ccccc2c1
OCC1OC(n2cnc3c(N4CCCC4)ncnc32)C(O)C1O (stereo unspecified)
CN(C)c1ccc(/C=C2\C=Cc3ccccc32)cc1Br
c1ccc(-c2ccc3c(c2)NC(C2Nc4cc(-c5ccccc5)ccc4O2)O3)cc1 (stereo unspecified)
CCOc1cc(-c2cc(-c3ccc(OC)cc3)nc(N)c2C#N)ccc1O
Cc1ccc(-c2cnc(C(O)c3cccc(C)c3C)[nH]2)cc1 (stereo unspecified)
CN1CCCN(S(=O)(=O)c2ccc3c(c2)OCCO3)CC1
O=C1NCC(c2ccccc2)(c2ccccc2)C(=O)N1
CCN(CC)CCCNC(=O)CCn1nc(-c2ccc(Cl)cc2)ccc1=O
CC(=O)NCCNC(=O)c1cc(-c2cccc3ccccc23)nc2ccccc12
CCCS(=O)(=O)NC(=O)C1(C)CCCN(C(=O)c2ccnc(Cl)c2)C1 (stereo unspecified)
Cc1ccc(Cn2ccc(NC(=O)C3C4CCC(C4)C3C(=O)O)n2)cc1 (stereo unspecified)
CCOC(=O)[C@]12CCCC=C1N(Cc1ccc3c(c1)OCO3)C(=O)[C@H](CC(=O)NCc1cccs1)C2
COc1ccc2c(C)c(CCC(=O)NCc3ccc(OC)c(OC)c3)c(=O)oc2c1
Cc1ccc(C2=N/C(=C\c3ccc(OS(=O)(=O)c4ccc(C)cc4)cc3)C(=O)O2)cc1
CN(/N=C/c1ccccc1)C(=S)c1ccccc1
NNC(=O)C1CCCn2c1nc1sc3c(c1c2=O)CCCC3 (stereo unspecified)
Cc1cc(=O)oc2cc(OC(C)C(=O)NCCc3ccc(S(N)(=O)=O)cc3)ccc12 (stereo unspecified)
CCOc1ccc(CC(=O)NC2CCN(Cc3ccccc3)CC2)cc1
CN1CCN(C(=O)c2ccc(NC(=O)c3ccc(Br)o3)cc2)CC1
N#Cc1ccccc1-n1c(N)c(C(=O)N2CCCC2)sc1=S
O=C1COc2ccc(-c3csc(-c4ccc(Cl)cc4)n3)cc2N1
CC(C)N=C1CCCC1C(=S)SSC(=S)C1CCCC1=NC(C)C (stereo unspecified)
CCc1ccc([C@@H]2CC(=O)[C@@H]3CN(S(=O)(=O)c4ccc(C)cc4)[C@H](c4ccc(Cl)cc4)C[C@@H]3N2S(=O)(=O)c2ccc(C)cc2)cc1
CSc1ccccc1-c1nnc(NC(=O)c2ccc3c(c2)OCCO3)o1
O=C(C(=O)N1CCN(c2ccccc2)CC1)c1ccc2c(c1)OCO2
CC(C)(C)c1ccc(C(=O)C[n+]2cccc3cc(Cl)ccc32)cc1
O=C(OC1CC2CC1[C@H]1CCCCN1C2=O)N1CCOCC1 (stereo partly specified)
CN(C)c1ccc(/C=C/c2sc3ccccc3[n+]2C)cc1
O=C(NCc1cccnc1)c1ccc2nc([C@@H]3O[C@H](CO)[C@H](O)[C@H](O)[C@H]3O)[nH]c2c1
CC1(C(=O)NCc2ccco2)Cc2c(-c3ccc4c(c3)OCO4)ccnc2O1 (stereo unspecified)
CC(C)(C)Cc1c(C2CCCCC2)nc2ccc(Br)cn12
O=C(Nc1ccc2nc(SCC(=O)N3CCc4ccccc43)sc2c1)c1ccccc1F
CCC(=O)Nc1ccc2nc(SCC(=O)N3CCc4ccccc43)sc2c1
OCCC#Cc1ccc(N2C(c3ccsc3)=Cc3ccc(F)cc3C2c2c[nH]c3ccccc23)cc1 (stereo unspecified)
Cn1c(Nc2ccc(F)cc2)nc2cc(-c3ccsc3)sc2c1=O
CN(C(=O)COC(=O)Cc1ccccc1[N+](=O)[O-])C1CCS(=O)(=O)C1 (stereo unspecified)
O=C(CSc1n[nH]c(-c2ccccc2)n1)N1CCCCC1
CC(C)(C)NC(=O)C(CCc1ccccc1)n1c(=O)c(-c2ccccc2)nc2ccccc21 (stereo unspecified)
Cc1ccc(NC(=O)Nc2nnc(-c3ccncc3)s2)cc1
O=C(CCCn1c(=O)[nH]c2cc(Cl)ccc2c1=O)NCCN1CCN(c2ccccc2)CC1
O=C(C(=O)N1CCC(c2ccccc2)CC1)c1ccccc1
COC(=O)[C@]12CCCCC=C1N(CCC1=CCCCC1)C(=O)[C@H](CC(=O)NCC1CCCCC1)C2
COc1cc2nc(Cl)nc(NC3CC3)c2cc1OC
O=C(O)c1ccc(Cn2c(SCc3ccc(F)cc3)nc3ccncc32)cc1
CCOC(=O)C1(C)CCCN(C(=O)c2ccc(F)c(Cl)c2)C1 (stereo unspecified)
Cc1cccc(CN2CCN(C3CN(Cc4cn(Cc5ccccc5F)nn4)S(=O)(=O)C3)CC2)c1 (stereo unspecified)
Nc1ncnc2nnsc12
CC(C)(C)c1ccc(S(=O)(=O)NC(=O)C2(C)CCN2C(=O)CC2CC2)cc1 (stereo unspecified)
COc1ccc(N2CCN(C(=O)CSc3nnc4ncccn34)CC2)cc1
Cc1ccc(CN(C(=O)c2ccccc2[N+](=O)[O-])c2ccccn2)cc1
CCOc1ccc2[nH]c(=S)sc2c1
CC1CC(C)CN(c2oc(-c3ccc(OCc4ccc(Cl)cc4)cc3)nc2C#N)C1 (stereo unspecified)
Nc1nc2c(ncn2[C@@H]2O[C@H](CNS(=O)(=O)N3CCc4ccccc4C3)[C@@H](O)[C@H]2O)c(=O)[nH]1
COc1ccc(Cl)cc1-n1c(CCC(=O)O)ccc1-c1ccc(C)cc1
O=C(CSc1nnc(-c2ccoc2)o1)N1CCOCC1
Cc1cc2c(cc1C)N1C(=O)c3cc4ccccc4cc3NC(=O)C1C(=O)N2 (stereo unspecified)
COc1cccc(NC(=O)Nc2ccc(F)cc2)c1
CCOC(=O)c1cc2cc(OC)ccc2n1C1CCN(C)CC1
COc1ccc(C(=O)NC(C)CCc2ccccc2)c(OC)c1 (stereo unspecified)
CC(=O)c1c(C)[nH]c(C(=O)COc2ccc3c(C)cc(=O)oc3c2)c1C
CCOc1ccccc1Nc1ccc(C(=O)O)cc1[N+](=O)[O-]
Cc1ccc(-c2ccc(CN3C(C(C)C)C(=O)N(Cc4cn(CCC5OCCO5)nn4)CCS3(=O)=O)cc2)cc1 (stereo unspecified)
Cc1ccc(Cn2c(C)c3cnn(CC(=O)NCCN4CCOCC4)c(=O)c3c2C)cc1
O=C(NCCOc1ccccc1)N1[C@H]2CC[C@@H]1C=C(c1ccc(F)cc1OCc1ccccc1)C2
O=C(Nc1cccc(NC(=O)N2CCN(c3ccccc3)CC2)c1)N1CCN(c2ccccc2)CC1
N#CCCN(C(=O)COC(=O)c1ccc(S(=O)(=O)N2CCCCCC2)cc1)c1ccccc1
CCC1(CC)Cc2ccccc2-c2nc(CCl)[nH]c(=O)c21

Potency, active:
CCC(C)(C)NC(=O)C(c1cccn1C)N(Cc1ccc(C)cc1)C(=O)Cn1nnc2ccccc21 (stereo unspecified) 31.6 µM
CCN1C(=O)[C@H]2[C@@H](c3ccc(SC4CCCCC4)c(OC)c3)N[C@@](Cc3ccccc3)(C(=O)OC)[C@H]2C1=O 35.5 µM
CCS(=O)(=O)Nc1cccc(-c2cc(-c3ccccc3)c3cc(C)ccc3n2)c1 31.6 µM
CCN1CCN(C(=O)c2cc3cc4ccc(OC)cc4nc3s2)CC1 25.1 µM
COc1cccc2c(C)c(C(=O)O)[nH]c12 25.1 µM
CCCCCC(=O)N1CCN(S(=O)(=O)c2ccc3c(c2)OCCCO3)CC1 28.2 µM
Cn1c(=O)c2[nH]c(NCC3CCCO3)nc2n(-c2ccccc2)c1=O (stereo unspecified) 28.2 µM
O=C(OCC(=O)N1CCN(C(=O)c2ccco2)CC1)c1c(Cl)cccc1Cl 31.6 µM
CN(C)CCCNC(=O)c1ccc2[nH]c3ccccc3c2c1 12.6 µM
COCCN(CCOC)c1nc(N)c2c(N)nc3c(c2c1C#N)CC(=O)N3Cc1ccc(Cl)cc1 3.16 µM
COc1cccc(-c2nnc(SCCOc3ccc4c(C)cc(=O)oc4c3)o2)c1 28.2 µM
CCOc1ccc2[nH]c(=O)c(C(c3nnnn3CCOC)N3CCOCC3)cc2c1 (stereo unspecified) 15.8 µM
COc1ccc(C(C(=O)NCc2ccccc2)n2c(=O)c(-c3ccccc3)nc3ccccc32)cc1 (stereo unspecified) 28.2 µM
CC(C)(C)C(=O)Nc1cccc(-c2ccc[nH]2)n1 12.6 µM
O=C(COc1ccccc1[N+](=O)[O-])N/N=C/c1ccc[nH]1 31.6 µM
CC(=O)c1sc2nc(SCC(=O)N3CCCCC3)[nH]c(=O)c2c1C 31.6 µM
CC1=C(C(=O)Nc2cc(C)ccn2)C(c2cnn(C)c2)C2=C(CC(c3ccccc3)CC2=O)N1 (stereo unspecified) 31.6 µM
COc1ccc(-n2nnnc2-c2nc3ccccc3s2)cc1 28.2 µM
COc1ccc2c(c1)C(C)=CC(C)(C)N2C(=O)Nc1ccccc1 28.2 µM
